Screening data: PubChem, The Scripps Research Institute Molecular Screening Center
This is a sample that favours compounds with a hit; in the whole collection about 3% have one here.
PAFAH2 FP inh: PAFAH2 (human) inhibition; Q99487; recombinant PAFAH2, FP-rhodamine activity probe, fluorescence polarization; inhibition, % at 3.39 µM; hit rate 0.99% among 340,000; AID 492956;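 active = inhibition above the mean over all tested compounds plus 3 SD, cut at about 30% in these data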;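 note: inhibitors block probe labeling of enzyme so polarization drops; 0% = enzyme with DMSO and 100% = wells lacking PAFAH2 protein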
Fh CTSL1 inh: blocks F. hepatica cathepsin L1 in PFM18AAP counter-screen; recombinant F. hepatica cathepsin L1, Z-Leu-Arg-MCA fluorescence; inhibition, % at 5.96 µM; hit rate 0.49% among 300,000; AID 1906;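 active = inhibition above the mean of all tested compounds plus 3 SD, set per screening campaign, cut at about 17% in these data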;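 note: 0% = plate median of test compound wells and 100% = 1 µM Z-Phe-Ala-diazomethylketone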
pPAFAH FP inh: inhibitors of human plasma PAF acetylhydrolase (pPAFAH). Q13093. recombinant pPAFAH, FP-rhodamine probe fluorescence polarization. inhibition, % at 3.39 µM. hit rate 1.5% among 330,000;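 active = inhibition above the mean inhibition across the screen plus 3 SD, cut at about 25% in these data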;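 note: inhibitors block binding of the rhodamine activity-based probe so polarization drops; 0% = enzyme with DMSO and 100% = wells lacking pPAFAH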
PP5 inh: PP5 (human) phosphatase inhibition | P53041 | hit rate 0.18% among 320,000 | inhibition, % at 6.7 µM | purified PP5c, OMFP substrate fluorescence | AID 1987;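 active = inhibition above the campaign's mean inhibition across all tested compounds plus 3 SD, cut at about 9.5% in these data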;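 note: 0% = DMSO only and 100% = 100 µM cantharidin control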
PAFAH1B3 inh: blocks human PAF acetylhydrolase 1B catalytic subunit 3 | Q15102 | recombinant PAFAH1B3, FP-rhodamine probe, fluorescence polarization | inhibition, % at 3.39 µM | hit rate 0.28% among 340,000;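 active = inhibition above the screen-wide average of all tested compounds plus 3 SD, cut at about 25% in these data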;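 note: 0% = enzyme with DMSO only and 100% = wells lacking PAFAH1B3 protein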
Target sequence (Q15102 whole entry, looked up): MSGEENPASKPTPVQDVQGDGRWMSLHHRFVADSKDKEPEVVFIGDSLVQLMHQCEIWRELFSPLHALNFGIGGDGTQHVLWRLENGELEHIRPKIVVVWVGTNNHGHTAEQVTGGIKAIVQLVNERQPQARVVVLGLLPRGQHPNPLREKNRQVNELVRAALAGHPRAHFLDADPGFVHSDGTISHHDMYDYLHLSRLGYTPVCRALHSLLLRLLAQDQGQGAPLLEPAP
PAFAH1B2 inh: inhibitors of human PAFAH1B2. P68402. recombinant PAFAH1B2, FP-rhodamine activity probe, fluorescence polarization. inhibition, % at 3.39 µM. hit rate 1.2% among 340,000. AID 492953;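 active = inhibition above the mean of all tested compounds plus 3 SD, cut at about 24% in these data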;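 note: 0% = enzyme with DMSO and 100% = wells lacking PAFAH1B2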
Target sequence (P68402 whole entry, looked up): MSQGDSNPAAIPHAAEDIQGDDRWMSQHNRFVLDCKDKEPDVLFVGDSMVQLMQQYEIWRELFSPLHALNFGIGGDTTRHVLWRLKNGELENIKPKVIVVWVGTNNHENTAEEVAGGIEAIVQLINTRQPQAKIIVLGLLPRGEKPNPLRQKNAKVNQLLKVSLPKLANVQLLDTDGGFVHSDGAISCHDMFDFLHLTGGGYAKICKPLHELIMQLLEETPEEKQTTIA
The depositor's hits bear a star; · = not tested or not shown.

SMILES	PAFAH2 FP inh	Fh CTSL1 inh	pPAFAH FP inh	PP5 inh	PAFAH1B3 inh	PAFAH1B2 inh
Cc1ccc(NC(=O)COC(=O)CC2SC(N3CCCC3)=NC2=O)cc1 (configuration not stated)	7	·	1	1	5	4
CC(=O)N(Cc1c(C)nn(-c2ccccc2)c1Cl)c1ccc(Cl)cc1	-4	1	4	2	9	19
CN(Cc1ccccc1)CC(O)COc1ccc(CNCc2nccn2C)cc1 (configuration not stated)	3	18*	3	3	6	6
COc1ccccc1NC(=O)Cc1cccc2ccccc12	-3	8	0	2	6	2
Cc1cc(C)cc(C(=O)OCC(=O)NCc2ccco2)c1	20	·	11	·	6	5
COc1cccc(NC=C2C(=O)OC3(CCCCC3)OC2=O)c1	2	19*	0	4	13	5
O=C(c1cc(COc2ccc(F)cc2Cl)on1)N1CCN(C2CCCCC2)C(=O)C1	0	3	4	0	0	-1
O=C(c1ccc([N+](=O)[O-])s1)N1CCN(c2ccc(C(F)(F)F)cn2)CC1	0	-1	-1	0	8	-2
CC1(OC(=O)C2CCCC2)C(=O)C=C2C=C(c3ccsc3)N(CC3CC3)C=C2C1=O (configuration not stated)	0	6	-3	-7	16	3
CCCCn1c(N)c(N(CC(C)C)C(=O)CN2C(=O)NC3(CCC(C(C)(C)CC)CC3)C2=O)c(=O)[nH]c1=O (configuration not stated)	-1	·	·	·	7	31*
Oc1oc(-c2cccc3ccccc23)nc1/C=N/c1nccs1	5	22*	7	1	0	-3
Cc1ccc(NC(=O)CC2S/C(=N/c3nccs3)N(C)C2=O)cc1C (configuration not stated)	-2	41*	-3	3	-2	-2
COc1ccccc1NS(=O)(=O)c1cc(N)ccc1N1CCCC1	5	·	14	·	16	6
CCCC(=O)NC(c1ccco1)c1cc(Cl)c2cccnc2c1O (configuration not stated)	-3	2	30*	2	12	6
CC(C)(C)c1ccc(C(=O)N2CCNCC2)cc1	-3	1	27*	-1	6	1
Cc1c(NC(=O)COC(=O)C23CC4CC(CC(Br)(C4)C2)C3)c(=O)n(-c2ccccc2)n1C	5	-5	2	4	11	26*
CC(=O)c1c(C)[nH]c(C(=O)OCC(=O)c2ccc(C)s2)c1C	2	·	2	1	10	7
O=C(/C=C(\O)c1ccc(Cl)cc1)C(=O)NNC(=O)C(O)(c1ccccc1)c1ccccc1	2	3	27*	4	8	19
C/C(CC(=O)Nc1cc(Cl)ccc1Cl)=N\NC(N)=S	5	8	-1	2	0	4
CN(CC(=O)Nc1ccc(F)cc1)C(=O)COC(=O)c1cc(Br)c(Br)s1	18	·	·	·	10	24*
NC1=C(Br)C(=O)c2ccccc2C1=O	6	35*	0	2	14	5
NS(=O)(=O)c1ccc2c(c1)C1C=CCC1C(C1CC=CCC1)N2 (configuration not stated)	-3	3	28*	3	2	24
COc1cccc(=O)c2c(C)n(-c3cc(C)cc(C)c3)c(C)c12	59*	2	23	3	0	7
Cc1ccc(S(=O)(=O)CCC(=O)c2cccc([N+](=O)[O-])c2)cc1	-6	20*	4	0	17	2
O=C(CCC1CCCNC1)c1ccccc1 (configuration not stated)	·	7	5	1	·	·
SMILES	PAFAH2 FP inh	Fh CTSL1 inh	pPAFAH FP inh	PP5 inh	PAFAH1B3 inh	PAFAH1B2 inh
Cc1ccc(CN2CCSc3ccc(C(=O)NCC4CCCO4)cc32)cc1 (configuration not stated)	2	-4	33*	5	4	6
Cc1ccc(S(=O)(=O)Nc2ccc3c(c2)nc(CCN2CCN(c4ccccn4)CC2)n3C)cc1	-5	-4	2	0	1	12
CC(C)CC(NC(=O)C(COCc1ccccc1)NC(=O)OC(C)(C)C)C(=O)NN (configuration not stated)	2	18*	6	-1	2	0
COc1ccc(N(C)C(=O)c2cc3c(s2)-c2ccccc2S(=O)(=O)C3)cc1	-6	1	0	2	-2	3
Cc1ccccc1NC1=C/C(=N\S(=O)(=O)c2ccc(C(=O)O)cc2)c2ccccc2C1=O	67*	104*	22	9	65*	34*
CC(C)(C)C(=O)Nc1ccc(C(=O)COC(=O)C2=COCCO2)cc1	-4	·	·	·	0	-1
O=C(O/N=C1/CCSc2ccccc21)c1ccccc1	41*	12	0	4	4	18
COc1ccccc1NC(=O)CN1C(=O)NC2(CCCc3ccccc32)C1=O (configuration not stated)	-8	·	-1	-2	-1	2
C=CCN(CC=C)Cc1c(C)[nH]c2c(C)c(C)ccc2c1=O	3	7	0	3	5	-1
COc1ccc(N(CC(=O)Nc2cc(C)ccc2C)S(=O)(=O)c2ccccc2[N+](=O)[O-])c(OC)c1	-6	-3	29*	5	4	1
CC(CC1CC(C)(C)OC1=O)C(=O)Nc1nncs1 (configuration not stated)	-3	4	4	-1	6	-1
Cc1csc(N2C(=O)C3C4CCC(O4)C3C2=O)n1 (configuration not stated)	1	·	·	·	0	1
OCCCn1c(CCNc2nc(-c3ccc(Cl)cc3)cs2)nc2cc(C(F)(F)F)ccc21	6	-2	7	3	5	27*
COc1cccc(/C=C2/C(=O)NN(c3ccccc3)C2=O)c1	25	·	·	·	1	-1
CCN(CC)CCNC(=O)c1cc(Br)c(N)cc1OC	1	1	0	-2	10	2
COc1cccc(/C=N/Nc2nc(Nc3ccccc3)nc(-n3nc(C)cc3C)n2)c1O	-7	-1	10	11*	10	6
Oc1ccc(N2CCN(C(=S)NCCc3ccccc3)CC2)cc1	-1	3	29*	3	7	1
O=C(OCC(=O)N1CCCCC1)c1cc2ccccc2cc1O	3	1	-3	2	7	1
